Screening results from PubChem BioAssay.
GPR151 activ: activates the human receptor GPR151; PathHunter beta-arrestin GPR151 cells, luminescence; 1% of 650,000 active; activation, % at 11.2 µM; AID 1508602; Q8TDV0; in the data active means activation above about 4.9%;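 further: 0% = median of compound wells and 100% = cells with positive control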
FBW7 activator: human FBW7 E3 ligase activation, primary screen. normalized activity (activation), % at 26.1 µM. 0.13% of 650,000 active. AID 1259310. AlphaScreen FBW7–phospho-cyclin E peptide binding, activator screen; in the data active means normalized activity above about 1.9%;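 further: purified mutant Fbw7 with reduced substrate affinity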
Target sequence (Q969H0 whole entry, looked up): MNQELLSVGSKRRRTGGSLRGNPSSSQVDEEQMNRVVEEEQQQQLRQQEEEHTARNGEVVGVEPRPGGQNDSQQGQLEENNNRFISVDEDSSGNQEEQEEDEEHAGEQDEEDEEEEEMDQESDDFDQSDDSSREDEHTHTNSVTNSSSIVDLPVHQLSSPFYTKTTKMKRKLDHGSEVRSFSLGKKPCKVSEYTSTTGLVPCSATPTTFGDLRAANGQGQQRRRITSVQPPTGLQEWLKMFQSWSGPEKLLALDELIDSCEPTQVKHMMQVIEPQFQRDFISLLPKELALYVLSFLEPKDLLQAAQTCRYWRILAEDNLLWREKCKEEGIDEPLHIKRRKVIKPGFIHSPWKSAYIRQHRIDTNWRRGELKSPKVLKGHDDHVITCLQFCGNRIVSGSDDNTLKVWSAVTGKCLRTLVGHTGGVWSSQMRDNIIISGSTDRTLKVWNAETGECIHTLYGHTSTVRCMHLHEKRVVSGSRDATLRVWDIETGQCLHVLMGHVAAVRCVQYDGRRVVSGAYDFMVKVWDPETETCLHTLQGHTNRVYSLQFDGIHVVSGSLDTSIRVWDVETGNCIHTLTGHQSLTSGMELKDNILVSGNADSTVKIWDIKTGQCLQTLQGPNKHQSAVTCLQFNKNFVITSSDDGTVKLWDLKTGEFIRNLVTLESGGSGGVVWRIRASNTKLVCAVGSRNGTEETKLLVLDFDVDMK
MITF inh: human MITF inhibition, primary screen | O75030 | AID 1259374 | inhibition, % at 2.6 µM | 0.91% of 650,000 active | AlphaScreen MITF homodimerization, bead proximity signal; in the data active means inhibition above about 50%;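 further: 0% = vehicle wells with protein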
TEAD-YAP block: TEAD-YAP interaction inhibition; HEK-TIYL cells, TEAD-Gal4/YAP UAS-luciferase luminescence; inhibition, % at 9.12 µM; 1.4% of 640,000 active; AID 1259422; in the data active means inhibition above about 32%;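 further: 0% = median of test compound wells and 100% = reference inhibitor wells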
An asterisk follows results filed as active; ! = repeats disagree. A selection: hits, their analogues and other compounds. The true share with any hit is near 3.5%.

SMILES	GPR151 activ	FBW7 activator	MITF inh	TEAD-YAP block
OCc1ccc(-c2cnc3ccc(NCc4cccs4)nn23)cc1	-1.1	0.1	-8.4	35.0*
Nc1nc(NCCO)cc(N2CCc3ccccc3C2)n1	-1.1	-0.1	11.4	-21.0
COc1cc(C2C=C(c3ccc(Cl)cc3)Nc3ncnn32)cc(OC)c1OC (stereo not drawn)	-1.0	0.0	11.8	63.7*
CCCCNC1CCN(c2nc(C)c3cc(C)ccc3n2)CC1	-0.6	0.0	2.5	1.5
CCN1CCN(C(c2ccccc2)c2nnnn2Cc2ccc(F)cc2)CC1 (stereo not drawn)	2.1	0.5	-0.4	1.3
Clc1cncc(Cl)c1N1CCN(c2ccc(-c3cccnc3)cn2)CC1	0.0	-0.4	16.0	50.3*
COc1ccccc1Nc1nc(-c2ccccn2)cs1	-1.6	-1.7	18.5	-9.8
NNC(=O)Nc1cccc2nsnc12	-1.5	1.6	10.8	66.0*
CC(C)(c1ccccc1)c1ccc(OCCCNCCN)cc1	1.0	-0.1	-1.7	8.7
CC(=O)c1cccc(NC(=O)COc2ccc(C)cc2Br)c1	-0.6	0.1	5.3	-41.2
COc1ccc(C(=O)CCC(=O)NCCSCc2ccccc2)cc1	-0.1	-0.2	-9.8	-2.0
CCOC(=O)c1[nH]c(C)c(C(=O)N2CCCCCC2)c1C	1.4	0.9	20.1	-7.6
COC(=O)c1ccccc1NC(=O)Nc1ccc(Cl)cc1	-1.5	0.0	20.7	3.0
COc1ccc(OCC(=O)Nc2ccc(NC(=O)c3ccccc3)cc2)cc1	3.1	0.0	-10.5	36.3*
CC(C)(C)C(=O)CSc1nc2cc(C(=O)N3CCOCC3)ccc2c(=O)n1CCc1ccccc1	0.2	-0.1	6.9	-10.4
O=C1[C@@H]2CCCN2C(=O)[C@H]2CN(Cc3ccccc3Cl)CCN12	1.4	-0.2	6.2	37.1*
CCC1CN(Cc2c(C)nn(CC)c2C)Cc2cc(OC)ccc2O1 (stereo not drawn)	0.3	0.2	12.2	9.0
Cc1ccc(-c2nc(Nc3ccccc3)s[n+]2CS(=O)(=O)c2ccccc2)cc1	-4.6	-0.1	9.1	66.3*
COC(=O)[C@@H]1C[C@H](NC(=O)Cc2ccc(F)cc2)CN1Cc1ccc(C)s1	-1.2	0.0	19.4	-2.4
COc1cc(CN2CCN(CC3CC=CCC3)CC2)cc(OC)c1O (stereo not drawn)	1.6	-0.1	4.2	-1.9
Cc1cc(NC2CCN(Cc3ccccc3)CC2)nc(Oc2ccccc2)n1	0.0	-0.1	10.5	26.9
Cc1ccc(NC(=O)c2ncn[nH]2)cc1C	-0.6	0.2	-1.8	-23.8
COc1ccc2nc(NC(=O)c3ccco3)sc2c1	-7.6	0.0	5.4	41.8*
COc1cc(CNC(=O)c2cc(-c3ccc(F)cc3)c[nH]2)cc(OC)c1OC	-1.1	-0.2	5.5	1.3
Cc1nn(-c2ccccc2)c2sc(C(=O)OCC#N)cc12	2.5	0.0	-13.8	5.6
SMILES	GPR151 activ	FBW7 activator	MITF inh	TEAD-YAP block
CCOc1cccc2sc(NC(=O)c3cc4ccccc4o3)nc12	-1.1	0.2	12.8	-1.4
CC(=O)Nc1ccc(C(=O)Nc2ccncc2)cc1	-0.5	-0.1	-3.6	-6.9
CCOC(=O)c1sc2ncn(CC(=O)NCCC3=CCCCC3)c(=O)c2c1C	1.7	2.2*	-13.3	-4.0
COc1cccc(/C=N\NC(=O)c2n[nH]c3c2CCC3)c1	-1.2	0.3	8.8	36.3*
CC[C@@]1(O)C(=O)OCc2c1cc1n(c2=O)Cc2cc3c(CN(C)C)c(O)ccc3nc2-1	-0.4	-0.2	66.6*!	12.4
CCOc1ccc(N(CCC#N)C(=O)CCl)cc1	1.5	-0.1	-8.3	46.4*
COC(=O)[C@@H]1C[C@@H](NC(=O)c2ccc3ccccc3c2O)CN1Cc1cc(F)ccc1F	-0.4	0.3	0.9	42.0*
C[C@@H]1CN(C(=O)Nc2cccc(Nc3nccc(-c4ccc(N5CCC(O)CC5)c(C#N)c4)n3)c2)C[C@H](C)O1	-0.7	0.6	14.5	39.8*
O=c1[nH]c(=S)n(Cc2ccco2)c(O)c1/C=C1\C=CC=N1	0.8	-1.4	100.9*	-2.9
COc1ccc(CNS(=O)(=O)c2ccc(OC)c3ccccc23)cc1	3.5	0.0	-5.4	34.3*
CCOc1ccc(C2=NN3C(C2)c2cccc(OC)c2OC3c2ccc(F)c(F)c2)cc1 (stereo not drawn)	-1.7	0.5	6.3	14.0
CNC(=O)c1ccccc1Nc1cc(Nc2ccc(N3CCOCC3)cc2)ncc1C(F)(F)F	-0.2	-0.3	0.2	75.1*
CC(C)(C)c1cc(C(=O)N/N=C/c2cc(Cl)ccc2O)n[nH]1	-0.4	-1.2	30.7	75.5*
O=CNNC(=O)c1cc2sccc2nc1C(F)(F)F	1.5	-0.1	4.6	-6.8
CCN(CC)c1ccc(C(=O)Nc2cc(C(=O)Nc3ccccc3F)ccc2N2CC3CC(C2)c2cccc(=O)n2C3)cc1 (stereo not drawn)	0.3	-0.1	6.6	-10.8
O=C(NCc1cccnc1)[C@@H]1C[C@H](NCc2cccc(F)c2)CN1C/C=C/c1ccccc1	-0.8	0.0	-12.6	-7.3
COc1cc(CN2CCCCCC2)c([N+](=O)[O-])cc1OC	1.7	0.0	19.6	1.1
O=C(N/N=C/c1cc(Br)ccc1O)c1ccc(O)cc1O	0.1	-0.8	22.4	72.0*
COc1ccc(-c2csc3ncc(C(=O)N(C)CCO)c(=O)n23)cc1	-1.0	0.1	5.2	-5.5
COc1cc(/C=N/NC(=O)c2n[nH]c3c2CCC3)ccc1O	1.8	-0.1	10.2	46.7*
CN1CCN(c2ncn(-c3ccc(Nc4nccc(-c5cc(F)cc(N6CCC(O)CC6)c5)n4)cc3)n2)CC1	-0.9	-0.2	2.0	67.3*
Cc1ccc(NC(=O)c2ccc(OCC(=O)Nc3ccccc3)cc2)cc1	-0.8	0.1	0.4	-15.5
COc1ccc(C(=O)Nc2cc(C)c(C)s2)cc1	-6.0	-0.1	-9.4	33.6*
CCCCCOc1ccccc1/C=C1/C(=O)ON=C1c1ccccc1	-0.5	-0.1	62.5*	-6.1
COC(=O)C1=C(N)n2c(s/c(=C/c3ccco3)c2=O)=C(C(=O)OC)C1c1ccco1 (stereo not drawn)	0.5	0.4	18.5	49.1*
SMILES	GPR151 activ	FBW7 activator	MITF inh	TEAD-YAP block
COCCN(Cc1cccnc1)C(Cc1ccccc1)C1CCN(Cc2cnn(C)c2)CC1 (stereo not drawn)	2.2	7.6*	-4.5	5.7
CN1C(=O)C(=Cc2ccccc2OCC(=O)O)C(=O)N(C)C1=S	1.3	-0.3	72.1*	5.9
O=C(CSc1nc2cc(C(=O)NCC3CCCO3)ccc2c(=O)n1CC1CCCO1)NC1CCCCC1 (stereo not drawn)	0.8	0.5	1.8	0.0
Cc1cccc(-n2ncc3c(N4CCCC4)ncnc32)c1	0.2	-0.1	-0.2	51.7*
O=C(CN1CCN(S(=O)(=O)c2ccc(Cl)cc2)CC1)c1ccc(O)c(O)c1	-0.7	0.0	82.3*	-3.4
CCC1CCCCN1C(=O)CC1(c2ccccc2C)CC(=O)N(Cc2ccncc2)C1=O (stereo not drawn)	0.4	0.0	2.4	6.0
